Counter-ions that a name gives are not always drawn. ± gives the standard deviation of the averaged measurements.
The compounds below were run on E. coli TESEC Mtb DapB (assay: growth (OD600 after 10 h); higher = more growth (less inhibition)). Conditions: arabinose induction (level): High; compound 0.1 mM; raw OD600 reference: median of DMSO wells […], cell-free background 0.041.
Procedure: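 TESEC E. coli strains in which the native enzyme is deleted and replaced by arabinose-inducible Mtb Asd, DapB, CysH or TrpD, each grown in its selective medium. Strains were screened against the Prestwick library at 0.1 mM and 1% DMSO in 384-well format at low and high arabinose induction. Growth is read as OD600 after 10 h in triplicate.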

Compound | growth
CN1CCc2cccc3c2[C@H]1Cc1ccc(O)c(O)c1-3 [R(-) Apomorphine hydrochloride hemihydrate] | 0.16 ± 0.0062
CN1CCCN(C(c2ccccc2)c2ccc(Cl)cc2)CC1 (centres undefined) [Homochlorcyclizine dihydrochloride] | 0.169 ± 0.0068
Cc1ncc(CO)c(CO)c1O [Pyridoxine hydrochloride] | 0.215 ± 0.011
O=C(NCC(O)CO)c1c(I)c(C(=O)NCC(O)CO)c(I)c(N(CCO)C(=O)CO)c1I (centres undefined) [Ioversol] | 0.202 ± 0.015
C[C@@H]1[C@H](O)[C@@H](C)/C=C/C=C/C=C/C=C/C=C/C=C/C=C/[C@H](O[C@@H]2O[C@H](C)[C@@H](O)[C@H](N)[C@@H]2O)C[C@@H]2O[C@](O)(C[C@@H](O)C[C@@H](O)[C@H](O)CC[C@@H](O)C[C@@H](O)CC(=O)O[C@H]1C)C[C@H](O)[C@H]2C(=O)O [Amphotericin B] | 0.208 ± 0.019
C=Cc1c(C)c2cc3nc(cc4[nH]c(cc5nc(cc1[nH]2)C(C)=C5CCC(=O)O)c(CCC(=O)OC)c4C)[C@@]1(C)C3=CC=C(C(=O)OC)C1C(=O)OC.C=Cc1c(C)c2cc3nc(cc4[nH]c(cc5nc(cc1[nH]2)C(C)=C5CCC(=O)OC)c(CCC(=O)O)c4C)[C@@]1(C)C3=CC=C(C(=O)OC)C1C(=O)OC (some centres undefined) [Verteporfin] | 0.211 ± 0.024
CC(C)C[C@H](NC(=O)[C@@H](O)[C@H](N)Cc1ccccc1)C(=O)O [Ubenimex] | 0.192 ± 0.017
CC(COc1ccccc1)N(CCCl)Cc1ccccc1 (centres undefined) [Phenoxybenzamine hydrochloride] | 0.175 ± 0.013
CN(C)CCCOc1nn(Cc2ccccc2)c2ccccc12 [Benzydamine hydrochloride] | 0.192 ± 0.023
CC1CS(=O)(=O)CCN1/N=C/c1ccc([N+](=O)[O-])o1 (centres undefined) [Nifurtimox] | 0.188 ± 0.029
NCC[C@H](O)C(=O)N[C@@H]1C[C@H](N)[C@@H](O[C@H]2O[C@H](CN)[C@@H](O)[C@H](O)[C@H]2O)[C@H](O)[C@H]1O[C@H]1O[C@H](CO)[C@@H](O)[C@H](N)[C@H]1O [Amikacin hydrate] | 0.0548 ± 0.0017
Cc1cn([C@H]2C[C@H](N=[N+]=[N-])[C@@H](CO)O2)c(=O)[nH]c1=O [Zidovudine, AZT] | 0.148 ± 0.0088
NC1CCN(c2nc3c(cc2F)c(=O)c(C(=O)O)cn3-c2ccc(F)cc2F)C1 (centres undefined) [Tosufloxacin hydrochloride] | 0.05407 ± 0.0005
CC[C@H](C)C(=O)O[C@H]1C[C@H](O)C=C2C=C[C@H](C)[C@H](CC[C@@H](O)C[C@@H](O)CC(=O)O)[C@H]21 [Pravastatin] | 0.209 ± 0.0069
CC(NCCC(c1ccccc1)c1ccccc1)c1ccccc1 (centres undefined) [Fendiline hydrochloride] | 0.0461 ± 0.00056
CCN1CCCC(OC(=O)C(c2ccccc2)c2ccccc2)C1 (centres undefined) [Piperidolate hydrochloride] | 0.178 ± 0.018
COc1ccc(C(=O)NCc2ccc(OCCN(C)C)cc2)cc1OC [Itopride] | 0.228 ± 0.028
CCCCOc1ccc(C(=O)CCN2CCCCC2)cc1 [Dyclonine hydrochloride] | 0.149 ± 0.0069
CC(C)C(=O)c1c(C(C)C)nn2ccccc12 [Ibudilast] | 0.194 ± 0.012
CC(O)(P(=O)(O)O)P(=O)(O)O [Etidronic acid, disodium salt] | 0.216 ± 0.003

Compound | growth
Nc1ccc(O)c(C(=O)O)c1 [Mesalamine] | 0.195 ± 0.024
CC=CC1=C(C(=O)O)N2C(=O)[C@@H](NC(=O)[C@H](N)c3ccc(O)cc3)[C@H]2SC1 [Cefprozil] | 0.204 ± 0.0084
O=C(OCC(O)CO)c1ccccc1Nc1ccnc2cc(Cl)ccc12 (centres undefined) [Glafenine hydrochloride] | 0.196 ± 0.0089
CC1Cc2ccccc2N1NC(=O)c1ccc(Cl)c(S(N)(=O)=O)c1 (centres undefined) [Indapamide] | 0.208 ± 0.016
CN(C)CCN1C(=O)c2ccccc2N(C)c2ccccc21 [Dibenzepine hydrochloride] | 0.165 ± 0.012
CO[C@@]1(NC(=O)Cc2cccs2)C(=O)N2C(C(=O)O)=C(COC(N)=O)CS[C@@H]21 [Cefoxitin sodium salt] | 0.0512 ± 0.0019
CCC1(c2ccccc2)NC(=O)N(C)C1=O (centres undefined) [Mephenytoin] | 0.184 ± 0.013
CCN(CC)CC#CCOC(=O)C(O)(c1ccccc1)C1CCCCC1 (centres undefined) [Oxybutynin chloride] | 0.159 ± 0.0078
COC(=O)[C@H](c1ccccc1Cl)N1CCc2sccc2C1 [Clopidogrel] | 0.153 ± 0.015
CN(C)CCOc1ccc(/C(=C(/CCCl)c2ccccc2)c2ccccc2)cc1 [Toremifene] | 0.0495 ± 0.0014
O=C1c2ccccc2S(=O)(=O)N1CCCCN1CCN(c2ncccn2)CC1 [Ipsapirone] | 0.205 ± 0.026
COc1ccc(-c2cc(=S)ss2)cc1 [Anethole-trithione] | 0.193 ± 0.0052
CCCc1nc2c(C)cc(-c3nc4ccccc4n3C)cc2n1Cc1ccc(-c2ccccc2C(=O)O)cc1 [Telmisartan] | 0.273 ± 0.0084
CSc1ccc2c(c1)N(CCC1CCCCN1C)c1ccccc1S2 (centres undefined) [Thioridazine hydrochloride] | 0.04803 ± 0.00029
CCOC(=O)c1ccc(N)cc1 [Benzocaine] | 0.212 ± 0.013
Cc1cc2c(cc1S(N)(=O)=O)S(=O)(=O)CCC2 [Meticrane] | 0.186 ± 0.0019
CC(C)COCC(CN(Cc1ccccc1)c1ccccc1)N1CCCC1 (centres undefined) [Bepridil hydrochloride] | 0.0467 ± 0.0011
NC[C@H]1O[C@H](O[C@H]2[C@H](O[C@@H]3O[C@H](CO)[C@@H](O)[C@H]3O)[C@@H](O)[C@H](N)C[C@@H]2N)[C@H](N)[C@@H](O)[C@@H]1O [Ribostamycin sulfate salt] | 0.218 ± 0.023
N=C(N)NS(=O)(=O)c1ccc(N)cc1 [Sulfaguanidine] | 0.203 ± 0.0078
